Experimental data published in PubChem BioAssay AID1671194 (National Center for Advancing Translational Sciences (NCATS), 2021).
About 240 (0.17%) of roughly 140,000 compounds were called active. Inconclusive results (about 9%) are left out. This excerpt belongs to a sample that is enriched for actives. Values without a mark were called inactive. The call rests on the fitted dose curve; in most records, active means well fitted inhibition curve with a large enough effect; inconclusive means small, poorly fitted or top-dose-only effect; inactive means no such curve, though single readings can be large or run the other way.

experiment: Primary qHTS assay for inhibitors of alpha-synuclein gene (SNCA) expression; details: HEK-293 SNCA-luciferase knock-in, luminescence, 24 h; series mostly up to 57.2 µM; activity change, negative = inhibition: at the top concentration; further: nearly all actives have a fitted effect of over 45% in size
Text: Assay Submitter (PI): Daniel R. Scoles Ph.D.
Department of Neurology, University of Utah, Salt Lake City, Utah
Accumulation of alpha-synuclein is a main underlying pathological feature of Parkinson's disease (PD) and alpha-synucleinopathies, for which lowering expression of the alpha-synuclein gene (SNCA) is a potential therapeutic avenue. Using a cell-based luciferase reporter of SNCA expression we performed a quantitative high throughput screen (qHTS) of 155,885 compounds in dose response. The screening assay was generated using genome editing to insert the luciferase gene downstream and in frame of the SNCA gene in HEK-293 cells (1). A viability counterscreen using GF-AFC was used to eliminate cytotoxic and false positive compounds. After in silico analysis (clustering, removal of frequent hitter nuisance chemotypes), inhibitor compounds from the primary screen were selected for follow up and re-tested at 11-doses in the SNCA-luc cells (luciferase and GF-AFC confirmation), and in CMV-luc expressing cell line to flag general transcriptional repressors.
Described herein are the results of the primary screen for SNCA inhibitors; decrease in luciferase signal (inhibition of the SNCA gene expression) is the desired output for this assay.
1. Dansithong, W., Paul, S., Scoles, D. R., Pulst, S. M., and Huynh, D. P. (2015) Generation of SNCA Cell Models Using Zinc Finger Nuclease (ZFN) Technology for Efficient High-Throughput Drug Screening. PLoS ONE 10, e0136930.
SEQUENCE No. (e.g., 1, 2, 3, etc.); […] (e.g., Cells, Incubation, Reagent, etc.); VALUE; DESCRIPTION
1; Cells; 4 uL; Dispense 1500 HEK-293-SNCA-luc cells/well into Greiner 1536-well white / solid bottom tissue culture treated plate. The plate was covered with metal lids with gas-exchange holes.
2; Incubate; 24 hours; Incubate at 37C, 5% CO2, 95% RH.
3; Compounds; 23 nL; Compounds and controls were transferred via a Kalypsys Pin Tool (Wako USA) equipped with a 1536-slotted pin array. The plate was covered with metal lids with gas-exchange holes.
4; Incubate; 24 hours; Incubate at 37C, 5% CO2, 95% RH.
5; Dispense; 1 uL; Dispense Gly-Phe-7-amino-4-trifluoromethylcoumarin (GF-AFC, prepared at 125 uM in PBS) was added. The plate was covered with metal lids with gas-exchange holes.
6; Incubate; 30 min; Incubate at 37C, 5% CO2.
7; Detector; Fluorescence; Measure fluorescence with ViewLux microplate reader (PerkinElmer) equipped with 405/10 excitation and 540/25 emission filters.
8; Dispense; 3 uL; Dispense ONE-Glo ([…]) lucifase detection reagent was added to each well. Plates were covered with metal lids with gas-exchange holes.
9; Incubate; 15 min; Incubate at room temperature.
10; Detector; Luminescence; Measure luminescence with ViewLux microplate reader (PerkinElmer) equipped with clear filters.
NOTES (numbers refer to sequence above)
1; HEK-293-SNCA-luc were cultured and suspended in phenol-red free DMEM (4.5 g/L glucose, 25 mM HEPES, cat #21063 (Thermo)).
3; Compounds were added to the assay plate in an 11-point intra plate dose response, 1:3 titration in DMSO with a final concentration range of […]. Vehicle-only plates, with DMSO being pin-transferred to every well, were inserted at the beginning of screening runs to confirm expected assay performance. Activity was normalized to wells containing medium only (-100% activity, full inhibition) and SNCA-luc cells treated with DMSO vehicle control (0% activity), contained on the same plate as test samples.
10; Signals were analyzed, and dose-response curves were fit using the Hill equation. Compounds in curve classes -1.1, -1.2, -2.1, -2.2 in the SNCA-luc assay were considered active. Compounds were eliminated from further consideration if also active (curve class -1.1, -1.2, -1.3, -1.4, -2.1, -2.2, -2.3, -2.4) in the GF-AFC cytotoxicity assay.
Potency means the concentration at half of the fitted maximal effect.

In order of falling “activity change, negative = inhibition” value:
1. O=c1c2nc(-c3ccccc3)ccc2ncn1Cc1ccccc1  126% [at 87.6 µM]
2. O=C(NCCc1ccccc1)c1ccc2nnc(C3CCCC3)n2c1  29.4% [at 87.6 µM]
3. Cc1cc(OC2CN(C(=O)c3ccccc3F)C2)ccc1F  16.4% [at 87.6 µM]
4. CNC(=O)C1CCCCN1Cc1ccc(-c2cccs2)cc1 (configuration not stated)  11.2% [at 87.6 µM]
5. CC1=C[C@@H](CNC(=O)Nc2ccccc2)[C@H](C(C)C)C[C@H]1CC(=O)NCCN(C)C  10.4% [at 87.6 µM]
6. O=C1[C@@H]2C[C@@H](O)CN2C2(CN(C3CCC3)C2)C(=O)N1Cc1ccccc1  -1.96% [at 87.6 µM]
7. COC(=O)N1CCN(C(=O)c2cccc(-c3ccccc3OC)c2)CC1  -11.1% [at 87.6 µM]
8. COc1ccc(CC(=O)N2CC[C@@H](CC(=O)O)[C@@H](CCN(C)c3ccccc3)C2)cc1  -13.9% [at 87.6 µM]
9. O=C(C1CCC1)N1CCC(O)(c2csc(CN3CCc4ccccc4C3)n2)CC1  -14.5% [at 87.6 µM]
10. Oc1ccccc1CN1CCOC[C@H]1c1ncc(-c2ccc(C(F)(F)F)cc2)[nH]1  -16.2% [at 87.6 µM]
11. COc1ccc(NC(=O)[C@@H]2C[C@@H](c3ccc(F)cc3)N(CCOc3ccccc3)C2)cn1  -25.5% [at 87.6 µM]

In order of falling “activity change, negative = inhibition” value:
1. CCCn1c(NCc2ccccc2F)nc2ccccc21  74.8%
2. CCOc1ccc(N(CC)C(=O)C2CCN(S(=O)(=O)c3cccc4nonc34)CC2)cc1  55.9%
3. O=C(NCCc1ccccn1)c1ccc2c(c1)N(S(=O)(=O)c1ccccc1)CC2  46.9%
4. Cc1cccc(OCCc2noc(C3CCCN(Cc4ccccc4C#N)C3)n2)c1 (configuration not stated)  45.5%
5. CCOC(=O)C1CCCN(C(=O)c2ccc3oc(-c4ccccn4)nc3c2)C1 (configuration not stated)  44.3%
6. Cc1ccc(OCCn2c(CNc3ccccc3C)nc3ccccc32)cc1  41.7%
7. CCOc1ccc2c(n1)CCN(C(=O)NC1CCCCC1)C2  37.6%
8. CC(C)NC(=O)C1(CCO)CCN(c2ncccn2)C1 (configuration not stated)  28.1%
9. COc1ccccc1NC(=O)Cn1c(-c2ccc(F)cc2)nc(C)c(CCO)c1=O  27.5%
10. Cc1ccc(-c2ccccc2CN2CCN(C(=O)NC(C)C)CC2)cc1Cl  25.7%
11. CC(=O)N1CCN(C(=O)c2ccc3nc(-c4ccncc4)oc3c2)CC1  25.2%
12. CCOc1ccccc1C(=O)Nc1ccc2c(c1)N(C)C(=O)c1ccccc1S2  23.5%
13. COc1ccccc1Nc1ccnc(N2CCC(C(=O)N3CCC(c4ccccc4)CC3)CC2)n1  20.6%
14. COc1cccc(CCC(=O)N2CCCN(S(C)(=O)=O)c3ccccc32)c1  15.4%
15. Cc1ccc([S+](=O)([O-])N2CCN(C(=O)c3nc4cccnc4n(C4CCCC4)c3=O)CC2)cc1  15%
16. CCCS(=O)(=O)N1CCC(CCOC)(NC(=O)NCC)CC1  12.8%
17. CC(C)CN(CC1CN(C(=O)Cc2cccs2)CCO1)C(=O)c1cccc2ccccc12 (configuration not stated)  10%
18. CC(C)(C)C(=O)N1CCc2nc(-c3ccc(Cl)cc3)nc(-c3ccccc3)c2C1  8.29%
19. COc1ccccc1-c1cc(C(=O)NCCSC)nn2cccc12  7.11%
20. COc1ccc(-c2ccnc(N[C@H]3CO[C@H]4[C@@H]3OC[C@H]4OC(=O)Nc3cccc4ccccc34)n2)cc1  5.69%
21. COc1ccc(-c2cc(N3CCCC(NC(=O)c4cccc(Cl)c4)C3)n[nH]2)cc1 (configuration not stated)  5.49%
22. CN1C[C@H](O)C[C@H]1c1nnc2n1CCN(C(=O)c1cc3ccccc3[nH]1)CC2  5.47%
23. CCC(=O)N1CCC2(CC1)OCC(C(=O)NCc1ccccc1)N2C(=O)c1ccc(C)cc1 (configuration not stated)  5.47%
24. Cc1cccc(CN2CCC3(Cc4ccccc4CNC3=O)C2)c1 (configuration not stated)  3.06%
25. CC1(c2cccnc2)N(CCOc2ccccc2)C(=O)OC12CCN(C(=O)c1cccc(Cl)c1)CC2 (configuration not stated)  1.76%
26. COc1ccc(-c2nc(CN3CCOC(CN)C3)c(C)o2)c2ccccc12 (configuration not stated)  1.15%
27. Cc1nonc1CC(=O)NC1CC(=O)N(Cc2cccc3ccccc23)C1 (configuration not stated)  -1.27%
28. CCN1CCN(C(=O)c2ccc3nnc(-c4ccc(OC(F)(F)F)cc4)n3c2)CC1  -1.31%
29. Cn1cccc1C(=O)N1C[C@@H](COc2ccccc2)[C@H](C(N)=O)C1  -3.67%
30. Oc1ccc(-c2nc(C3CC3)nc3c2CN(Cc2ccc(F)cc2)CC3)cc1  -3.74%
31. O=C1NC(=NC2CCCC2)C2(CCCN(Cc3ccsc3)C2)N1c1cc(F)cc(F)c1 (configuration not stated)  -4.31%
32. C[C@@H](O)[C@H](N)C(=O)N1CCc2onc(-c3cccc4ccccc34)c2C1  -8.21%
33. O=C1CC2(CCN(C(=O)C3CCCN3C(=O)Cc3ccccn3)CC2)Oc2ccccc2N1 (configuration not stated)  -11.9%
34. CCOc1ccc(NC(=O)CN(Cc2ccccc2)S(=O)(=O)c2ccc(Cl)cc2)cc1  -12.9%
35. COc1ccc(CN2CCN(c3ccccc3)CC2C)c(OC)c1OC (configuration not stated)  -13.8%
36. C=CCN(C)C(=O)[C@@H](C)C1CC[C@@]2(C)Cc3sc(NS(=O)(=O)c4ccc(Cl)cc4)nc3[C@@H](C)[C@@H]2[C@H]1O (some centres not stated)  -14.1%
37. COc1cccc(CC(=O)NC2CCN(c3cc(-c4ccc(F)cc4)[nH]n3)C2)c1 (configuration not stated)  -17.9%
38. Cc1c(Cl)cccc1NC(=O)N(C)CC1CCOC1 (configuration not stated)  -18.4%
39. CCN1C(=O)c2ccccc2Sc2ccc(NC(=O)Cc3ccc(OC)cc3)cc21  -20.1%
40. O=C1NCc2ccccc2CC12CCCN2Cc1ccccc1OC(F)(F)F (configuration not stated)  -23%
41. COc1ccc(Cl)cc1NC(=O)N1CCCC(Cn2cnc3cccnc32)C1 (configuration not stated)  -23.7%
42. CCOC(=O)C1CCCN(C(=O)Cc2ccc(N(Cc3cccc(F)c3)C(=O)c3ccco3)cc2)C1 (configuration not stated)  -23.9%
43. CCOc1cccc(CN2CCC(Oc3ccc(-c4noc(C5CC5)n4)cc3)C2)c1 (configuration not stated)  -28.9%
44. CC1=C(C(=O)N(C)C)C(c2ccc(Cl)cc2)N2C(CC(=O)NCc3ccco3)=CSC2=N1 (configuration not stated)  -31.5%
45. CCOc1ccccc1C(=O)N1CCC(Cc2nc(-c3ccccc3)no2)CC1  -35.6%

With `COc1cccc(NC(=O)Nc2ccc3c(c2)N(C)C(=O)c2ccccc2S3)c1` the Potency was 20 µM (active).
In the case of `COCc1nc(C2CC(N)C2)cc(N2CCC(c3[nH]ncc3C)CC2)n1` (configuration not stated), the Potency is reported as “inactive”.
For `CCOc1ccc(N(Cc2ccccc2)C(=O)c2nc(S(C)(=O)=O)ncc2Cl)cc1`, the Potency was 6.31 µM (active).
For `CCCn1c(NCc2ccc(N(CC)CC)cc2)nc2ccccc21`, the Potency was 17.8 µM (active).
In the case of `Cc1cccc(-c2nc3ccc(C(=O)N4CCCCC4)cc3o2)n1`, the Potency is reported as 7.94 µM (active).

In the case of `COCCN1C[C@H]2CN(C)c3ccccc3[C@@H]2N(C(=O)CC2CCCC2)CCC1=O`, the “activity change, negative = inhibition” value is reported as -13.7% [at 25.6 µM].
